Drawing on PubChem BioAssay (NCI), this text covers growth for nine compounds.

The panel holds about 83,000 compounds, 20% with a hit somewhere; the sample as a whole holds those more often.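 Negative percent growth values reflect cell death: -40 means 40% of the cells present at the start died, and -100 means all died.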 Unmarked numbers belong to inactive results. Calls of active or inactive are those of the source. Rule for the calls: active = growth percent below 10; inactive = the rest.

What all share (assay): NCI-60 one-dose screen, 48 h (100 = growth as untreated, 0 = no growth, -100 = all killed)
Assay [1] has as its system DU-145 prostate. The settings on record: 10 µM unless noted.
Assay [2] concerns K-562 leukemia. The settings on record: 10 µM unless noted.
The subject of assay [3] is MALME-3M melanoma. The settings on record: 10 µM unless noted.
For assay [4], the system named is MDA-MB-231 breast. The settings on record: 10 µM unless noted.
The test system of assay [5] is SF-268 CNS. The settings on record: 10 µM unless noted.
Assay [6] deals with SF-295 CNS. As to conditions: 10 µM unless noted.
Assay [7] relates to SF-539 CNS. As to conditions: 10 µM unless noted.
Assay [8] has as its system UACC-257 melanoma. The settings on record: 10 µM unless noted.
In assay [9] the test system is M14 melanoma. The settings on record: 10 µM unless noted.
Assay [10] relates to HCT-15 colon. The settings on record: 10 µM unless noted.
Assay [11] deals with HT29 colon. As to conditions: 10 µM unless noted.
Assay [12] deals with SNB-75 CNS. As to conditions: 10 µM unless noted.
Assay [13] has as its system SNB-19 CNS. The settings on record: 10 µM unless noted.
Assay [14] deals with PC-3 prostate. The settings on record: 10 µM unless noted.
For assay [15], the system named is UACC-62 melanoma. As to conditions: 10 µM unless noted.
The test system of assay [16] is SK-MEL-28 melanoma. As to conditions: 10 µM unless noted.
The test system of assay [17] is RXF 393 renal. The settings on record: 10 µM unless noted.
The test system of assay [18] is U251 CNS. The settings on record: 10 µM unless noted.
Assay [19] deals with SK-MEL-5 melanoma. The settings on record: 10 µM unless noted.
In assay [20] the test system is LOX IMVI melanoma. As to conditions: 10 µM.

As to `O=C1C=C(Cl)C(=O)c2ccccc21`, the growth was 118% in assay [1]; 24.2% in assay [2]; 85.1% in assay [3]; 69.1% in assay [4]; 93.2% in assay [5]; 97.4% in assay [6]. Besides, the growth in assay [7] was 109%; in [8], 96.2%; in assay [9] it was 107%; in assay [10] it was 98.9%; in assay [11], 119%; in assay [12], 71.4%. Besides, the growth in [13] was 97.4%; in assay [14], 81.7%; in assay [15] it was 98.2%; in assay [16], 116%.
With `CN(Cc1ccccc1)c1ccc(SC#N)cc1`, the growth in assay [1] is 103%; in assay [2], 31.8%; in [3], 82.4%; in assay [17], 68.3%; in assay [5], 85%; in assay [6] it was 95.4%. Further, the growth in assay [7] was 87.7%; in assay [8], 102%; in assay [9] it was 84%; in assay [10], 71.8%; in assay [11], 52.3%; in assay [12], 81.3%. Also, the growth is 93.3% in assay [13]; 73.4% in assay [18]; 27.4% in assay [14]; 98.2% in assay [19]; 97% in [15]; 45% in assay [20]. In addition, the growth in [16] is 101%.
Take `Cc1nnc(N/N=C/c2ccc([N+](=O)[O-])o2)[nH]c1=O`: the growth in assay [1] is 19.4%; in assay [2], 10.7%; in assay [3], -30.8% (active); in assay [4], 28.7%; in assay [5], 19.4%; in assay [6], -40.4% (active). The growth in assay [7] was -8.83% (active); in [8] it was 33.5%; in [9], 26.2%; in assay [10] it was 15.7%; in [11], 27.5%; in [12], 42.3%. In addition, the growth in assay [13] was 11.6%; in assay [18] it was 4.33% (active); in assay [14], 3.62% (active); in [19] it was -24.3% (active); in assay [15] it was 10.6%; in [20], 11%. In addition, in [16], the growth was 25.4%.
On to `CCCCCCCCCCCCNCCCc1ccccc1`, for which the growth in [1] was 84%; in [2], 2.28% (active); in [3], 82.5%; in [4] it was 61.3%; in assay [5], 80.6%; in assay [6], 102%. Further, the growth in [7] was 69.6%; in [8], 82%; in [10], 23.9%; in assay [11], 7.89% (active); in [12], 64.7%; in assay [13], 92.2%. Moreover, the growth in assay [14] is 78.9%; in assay [15], 57.2%; in [16], 73.4%.
For the compound `Cc1nn(CCO)c(C)c1N=[N+]([O-])c1c(C)nn(CCO)c1C`, the growth in assay [1] is -9.05% (active); in assay [2], -31.8% (active); in [3], -59.9% (active); in [4], 98.6%; in assay [5], 81.3%; in assay [6], 100%. Further, the growth in assay [7] is 89.1%; in assay [8], -56.2% (active); in assay [9], -61.6% (active); in assay [10], -4.21% (active); in assay [11], -14% (active); in assay [12], 52.4%. Further, the growth in assay [13] was 98.2%; in assay [18], 69.6%; in assay [14] it was 76.6%; in assay [15], 61%; in [20] it was 16%.
In the case of `Oc1c(C(Nc2ccccc2)c2ccccc2)ccc2cccnc12` (configuration not stated), the growth in [1] is 57.8%; in assay [2], 32.1%; in assay [3] it was 87.6%; in assay [17], 74.9%; in [5], 33.4%; in assay [6] it was 6.25% (active). For the same compound, the growth was 27.2% in assay [7]; 64.3% in [8]; 45.8% in [9]; 29.4% in assay [10]; 44.5% in assay [11]; 70.8% in [12]. Also, the growth in [13] was 46.8%; in assay [18], 25.7%; in assay [14], 28.9%; in assay [19], 19.7%; in assay [15], 31.4%; in assay [20], 31.6%. In addition, the growth in assay [16] is 53.3%.
Take `O=[n+]1c2ccccc2n([O-])c2cc(Cl)ccc21`: the growth was 94.9% in [1]; 45.3% in assay [2]; 85.1% in assay [3]; 87.6% in assay [4]; 28.1% in [5]; 63.5% in [6]. Besides, the growth in [7] is 53.1%; in [8] it was 80.7%; in assay [9], 104%; in assay [10], 43.7%; in assay [11], 74.1%; in assay [12], 50.7%. For the same compound, the growth in assay [13] is 94.2%; in [14], 50.2%; in assay [15], 81%; in assay [16], 99.2%.
As for `CCc1cccc(CC)c1N1C(=O)C=CC1=O`, the growth in assay [1] is 112%; in assay [2], 23.8%; in assay [3], 121%; in assay [4], 132%; in [5], 97.6%; in assay [6] it was 106%. Further, the growth is 107% in assay [7]; 81.6% in assay [8]; 104% in assay [10]; 113% in [11]; 93.8% in assay [12]; 105% in assay [13]. For the same compound, the growth in [18] was 100%; in assay [14], 110%; in assay [19] it was 98.1%; in assay [15], 112%; in assay [20] it was 106%; in assay [16], 119%.
For the compound `CN(C)c1ccc(/C=C/c2ccnc3ccccc23)cc1`, the growth in assay [1] is 78.1%; in assay [2], 25.1%; in assay [3], 60.2%; in [4] it was 57.4%; in [5], 70%; in assay [6], 31.7%. For the same compound, the growth in [7] was 47.2%; in [8] it was 41.9%; in [10], 26.8%; in [11], 4.25% (active); in assay [12], 22.4%; in assay [13] it was 51.7%. The growth in assay [18] was 38.3%; in [14] it was 53%; in assay [19], 33%; in assay [15], 34.4%; in [20], 38.3%; in [16] it was 71.8%.
